PubChem BioAssay AID1159580 (chemical genetic matrix, 2015)
The campaign covered roughly 5,500 compounds. About 2,000 (36%) were called active. Another 18% or so got no clear call; they are omitted. Rule as the data show it: active = normalized growth mostly below about 0.91 (no sharp cut-off); inconclusive = no clear call, values can overlap the other calls; inactive = mostly above about 0.92. This is one part of the list.

Experiment: chemical genetic growth profiling, strain panel (AID 1159580);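 also: tested at 20 µM; growth read once vehicle control cultures reached saturation at 30 °C; 1 = growth at the plate median or of vehicle wells; lower values mean less growth of the strain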
Settings: growth OD

Measured: normalized growth

O=C(O)CCC1NCC2CC1CN1CCCCC21 (configuration not stated)
inactive: S. cerevisiae deletion strains, locus YJR075W, strain HOC1, active compounds read low 1.01 | S. cerevisiae deletion strains, locus YKL009W, strain mrt4, active compounds read low 1.02 | S. cerevisiae deletion strains, locus YKL068W, active compounds read low 1 | S. cerevisiae deletion strains, locus YKL085W, strain MDH1 (second series), active compounds read low 1.02 | S. cerevisiae deletion strains, locus YKL085W, strain MDH1, active compounds read low 1.02 | S. cerevisiae deletion strains, locus YKL160W, strain elf1, active compounds read low 0.974 | S. cerevisiae deletion strains, locus YKL190W, strain CNB1, active compounds read low 1 | S. cerevisiae deletion strains, locus YKR001C, strain vps1, active compounds read low 0.995 | S. cerevisiae deletion strains, locus YKR026C, strain gcn3, active compounds read low 0.982 | S. cerevisiae deletion strains, locus YKR091W, strain srl3, active compounds read low 0.97 | S. cerevisiae deletion strains, locus YLL001W, strain dnm1, active compounds read low 0.954 | S. cerevisiae deletion strains, locus YLL026W, active compounds read low 0.98 | S. cerevisiae deletion strains, locus YLL041C, strain sdh2, active compounds read low 0.987 | S. cerevisiae deletion strains, locus YLR027C, strain aat2, active compounds read low 0.992 | S. cerevisiae deletion strains, locus YLR039C, strain RIC1, active compounds read low 0.998 | S. cerevisiae deletion strains, locus YLR058C, strain SHM2, active compounds read low 1.01 | S. cerevisiae deletion strains, locus YLR102C, strain apc9, active compounds read low 0.99 | S. cerevisiae deletion strains, locus YLR113W, strain HOG1, active compounds read low 0.983 | S. cerevisiae deletion strains, locus YLR221C, strain rsa3, active compounds read low 0.968 | S. cerevisiae deletion strains, locus YLR258W, strain gsy2, active compounds read low 0.992 | S. cerevisiae deletion strains, locus YLR262C, strain YPT6 (second series), active compounds read low 0.958 | S. cerevisiae deletion strains, locus YLR262C, strain YPT6, active compounds read low 0.97 | S. cerevisiae deletion strains, locus YLR268W, strain sec22, active compounds read low 0.988 | S. cerevisiae deletion strains, locus YLR320W, strain mms22, active compounds read low 0.962 | S. cerevisiae deletion strains, locus YLR330W, strain CHS5, active compounds read low 1.01 | S. cerevisiae deletion strains, locus YLR342W, strain FKS1 (second series), active compounds read low 1.05 | S. cerevisiae deletion strains, locus YLR342W, strain FKS1, active compounds read low 0.981 | S. cerevisiae deletion strains, locus YLR357W, strain rsc2, active compounds read low 0.971 | S. cerevisiae deletion strains, locus YLR370C, strain arc18, active compounds read low 0.978 | S. cerevisiae deletion strains, locus YLR371W, strain rom2, active compounds read low 0.998 | S. cerevisiae deletion strains, locus YLR384C, strain iki3, active compounds read low 0.969 | S. cerevisiae deletion strains, locus YLR418C, strain cdc73, active compounds read low 0.923 | S. cerevisiae deletion strains, locus YML016C, strain PPZ1, active compounds read low 1 | S. cerevisiae deletion strains, locus YML032C, strain rad52, active compounds read low 1 | S. cerevisiae deletion strains, locus YML120C, strain ndi1, active compounds read low 0.956 | S. cerevisiae deletion strains, locus YML124C, strain tub3, active compounds read low 0.997 | S. cerevisiae deletion strains, locus YMR058W, strain fet3, active compounds read low 0.969 | S. cerevisiae deletion strains, locus YMR078C, strain ctf18, active compounds read low 1 | S. cerevisiae deletion strains, locus YMR125W, strain sto1, active compounds read low 0.962 | S. cerevisiae deletion strains, locus YMR129W, active compounds read low 0.989 | S. cerevisiae deletion strains, locus YMR205C, strain PFK2, active compounds read low 0.964 | S. cerevisiae deletion strains, locus YMR223W, strain ubp8, active compounds read low 1.02 | S. cerevisiae deletion strains, locus YMR231W, strain pep5, active compounds read low 0.985 | S. cerevisiae deletion strains, locus YMR263W, strain SAP30, active compounds read low 0.998 | S. cerevisiae deletion strains, locus YMR307W, strain GAS1, active compounds read low 1.07 | S. cerevisiae deletion strains, locus YNL067W, strain RPL9B, active compounds read low 0.999 | S. cerevisiae deletion strains, locus YNL071W, strain lat1, active compounds read low 0.991 | S. cerevisiae deletion strains, locus YNL128W, strain TEP1, active compounds read low 1.02 | S. cerevisiae deletion strains, locus YNL153C, strain GIM3, active compounds read low 0.989 | S. cerevisiae deletion strains, locus YNL183C, strain NPR1, active compounds read low 0.938 | S. cerevisiae deletion strains, locus YNL209W, strain ssb2, active compounds read low 0.984 | S. cerevisiae deletion strains, locus YNL233W, strain BNI4, active compounds read low 1.01 | S. cerevisiae deletion strains, locus YNL248C, strain rpa49, active compounds read low 0.998 | S. cerevisiae deletion strains, locus YNL250W, strain rad50, active compounds read low 1.01 | S. cerevisiae deletion strains, locus YNL271C, strain bni1, active compounds read low 1 | S. cerevisiae deletion strains, locus YNL298W, strain CLA4, active compounds read low 0.997 | S. cerevisiae deletion strains, locus YNL307C, strain MCK1, active compounds read low 1 | S. cerevisiae deletion strains, locus YNL322C, strain KRE1 (second series), active compounds read low 0.97 | S. cerevisiae deletion strains, locus YNL322C, strain KRE1, active compounds read low 1.01 | S. cerevisiae deletion strains, locus YNR049C, strain mso1, active compounds read low 0.971 | S. cerevisiae deletion strains, locus YNR052C, strain pop2, active compounds read low 1 | S. cerevisiae deletion strains, locus YOL006C, strain TOP1, active compounds read low 1.04 | S. cerevisiae deletion strains, locus YOL012C, strain htz1 0.732 | S. cerevisiae deletion strains, locus YOL147C, strain pex11, active compounds read low 1 | S. cerevisiae deletion strains, locus YOR001W, strain rrp6, active compounds read low 1.01 | S. cerevisiae deletion strains, locus YOR061W, strain CKA2, active compounds read low 1 | S. cerevisiae deletion strains, locus YOR069W, strain VPS5, active compounds read low 1 | S. cerevisiae deletion strains, locus YOR070C, strain gyp1, active compounds read low 0.973 | S. cerevisiae deletion strains, locus YOR080W, strain dia2, active compounds read low 0.964 | S. cerevisiae deletion strains, locus YOR083W, strain WHI5, active compounds read low 0.965 | S. cerevisiae deletion strains, locus YOR106W, strain vam3, active compounds read low 0.968 | S. cerevisiae deletion strains, locus YOR136W, strain idh2, active compounds read low 0.998 | S. cerevisiae deletion strains, locus YOR144C, strain elg1, active compounds read low 0.988 | S. cerevisiae deletion strains, locus YOR184W, strain ser1, active compounds read low 1.04 | S. cerevisiae deletion strains, locus YOR231W, strain MKK1, active compounds read low 1.04 | S. cerevisiae deletion strains, locus YOR265W, strain rbl2, active compounds read low 0.977 | S. cerevisiae deletion strains, locus YOR270C, strain vph1, active compounds read low 0.951 | S. cerevisiae deletion strains, locus YOR290C, strain snf2, active compounds read low 0.916 | S. cerevisiae deletion strains, locus YOR316C, strain cot1, active compounds read low 0.992 | S. cerevisiae deletion strains, locus YPL051W, strain arl3, active compounds read low 0.982 | S. cerevisiae deletion strains, locus YPL055C, strain LGE1, active compounds read low 0.99 | S. cerevisiae deletion strains, locus YPL078C, strain atp4, active compounds read low 0.983 | S. cerevisiae deletion strains, locus YPL106C, strain sse1, active compounds read low 0.946 | S. cerevisiae deletion strains, locus YPL240C, strain hsp82, active compounds read low 0.974 | S. cerevisiae deletion strains, locus YPL241C, strain CIN2, active compounds read low 0.995 | S. cerevisiae deletion strains, locus YPL256C, strain CLN2, active compounds read low 1.02 | S. cerevisiae deletion strains, locus YPR119W, strain clb2, active compounds read low 0.991 | S. cerevisiae deletion strains, locus YPR141C, strain kar3, active compounds read low 0.987 | S. cerevisiae deletion strains, locus YPR163C, strain tif3, active compounds read low 0.983 | S. cerevisiae deletion strains, locus YPR167C, strain met16, active compounds read low 0.981 | S. cerevisiae deletion strains, strain wtn01, active compounds read low 0.999 | S. cerevisiae strains, strain wild type, active compounds read low 1.01
